Data published in PubChem BioAssay AID485297 (National Center for Advancing Translational Sciences (NCATS), 2010).
Hit rate of the full screen: of about 320,000 compounds, about 9,100 (2.8%) were called active. Not shown: some 3% with an inconclusive outcome. The entries come from a sample that favours actives as a whole. Where a call stands in place of a potency, no number is given. Values without a mark were called inactive. Calls follow the shape of the dose curve; as a rule, active = well fitted activation curve with a large enough effect; inconclusive = small, poorly fitted or top-dose-only effect; inactive = no such curve, though single readings can be large or run the other way.

experiment: qHTS Assay for Rab9 Promoter Activators; conditions: Huh7 Rab9 promoter-luciferase reporter, luminescence, 24 h; series mostly up to 9.22 µM; also: nearly all actives have a fitted effect of over 60% in size
From the text: NIH Chemical Genomics Center [NCGC] NIH Molecular Libraries Probe Production centers Network [MLPCN] MLPCN Grant: MH089537-01 Assay Submitter (PI): Yiannis A. Ioannou NCGC Assay Overview: Niemann Pick Type C (NPC) is a rare neurodegenerative lipidosis that is characterized by lipid storage in the endosomal/lysosomal system. Treatment modalities for this devastating disease are currently non-existent due to the severe obstacles associated with accessing the central nervous system with proteins or genes (Ioannou, 2000). We have developed a new paradigm, termed "Orphan Receptor Bypass Therapy" (ORByT), to address these disorders. This paradigm posits the existence of endogenous "suppressor" proteins whose expression can dramatically improve LSD pathogenesis. The goal is the identification/discovery of small chemical compounds that can modulate the expression of these proteins and provide a new treatment modality for these devastating disorders. One such protein whose overexpression reverses aspects of the NPC phenotype is Rab9. We have developed and optimized a cell based luciferase reporter assay in 1536 well format for the identification of up-regulators of the Rab9 promoter.
The Rab9 promoter is cloned in front of the luciferase reporter gene, therefore […] promoter activation results in luciferase expression. Frozen stock of the Rab9 promoter transfected Huh7 cells were obtained from the laboratory of Dr. Yiannis Ioannou (The Mount Sinai School of Medicine, New York, NY). Cells were propagated and maintained at NCGC in medium containing RPMI-1640 supplemented with 10% FBS, 2mM L-glutamine, and 50ug/ml penicillin/streptomycin. Cells were harvested in and plated for assays in OP-MEM I reduced-serum medium supplemented with 10% FBS. The Amplite luciferase reporter gene assay kit was purchased from ABD Bioquest and prepared/stored according to manufacturers recommendations. qHTS Assay Setup: 1.Dispensed 5ul of Huh7 cells stably expressing Rab9-luciferase at a density of 1500 cells per well 1536-well plates. 2.Incubate cells at 37C, 5% CO2, and 95% humidity for 2 hours. 3.Transferred 23nl per well of compound in DMSO solution. 4.Incubated at 37C, 5% CO2, and 95% humidity for 24 hours. 5.Dispensed 3ul per well of Amplite reagent(ABD Bioquest) per well. 6.Incubate at ambient for 10 minutes. 7.Read using the luminescence protocol on the ViewLux plate reader (Perkin Elmer).
Potency is read from the fitted curve at half-maximal effect.

Row | SMILES | Potency | activation, negative = inhibition
1 | Cc1ccc(NC(=O)CCCNC(=O)c2ccc(Cl)cc2)cc1S(=O)(=O)N1CCOCC1 | inactive | 
2 | COc1ccc(CC(=O)c2ccc(O)cc2O)cc1OC | inactive | 
3 | CC(C)CN(C(=O)c1cccc(S(=O)(=O)N2CCCCC2)c1)C1CCS(=O)(=O)C1 (stereo not given) | inactive | 
4 | CCOC(=O)[C@H]1[C@H]2COc3ccc(C)cc3[C@@H]2N2C(=O)CN(Cc3ccc(F)cc3)C(=O)[C@@]12C | inactive | 
5 | CCN(C(=O)COC(=O)Cc1c(F)cccc1Cl)c1c(N)n(Cc2ccccc2)c(=O)[nH]c1=O | inactive | 
6 | COc1ccc(/C=N\NC(=O)c2sc(N)nc2C)cc1OC | inactive | 
7 | CC(C)CC(=O)N/C(N)=N/c1nc2ccccc2s1 | 2.82 µM (active) | 
8 | Cc1ccccc1-c1nc(C#N)c(NCc2ccco2)o1 | inactive | 
9 | O=C(c1ccc(F)cc1)n1cc(C(=S)N2CCOCC2)c2ccccc21 | inactive | 
10 | CC(=O)c1ccc(N2CCN(CC(O)c3ccccc3)CC2)cc1 (stereo not given) | inactive | 
11 | O=C(NCCC1=CCCCC1)C1CCN(Cc2cnn(-c3ccccc3)c2-n2cccc2)CC1 | inactive | 
12 | O=C(CCS(=O)(=O)Cc1ccccc1)Nc1ccc2c(c1)OCCO2 | inactive | 
13 | CCn1nnnc1SCC(=O)c1ccc(C)cc1C | 3.55 µM (active) | 
14 | COc1ccccc1C(=O)NC(CCSC)C(=O)N1CCN(C(C)=O)CC1 (stereo not given) | inactive | 
15 | COc1cccc2cc(C(N)=O)/c(=N\NC(=O)c3ccccc3)oc12 | 3.55 µM (active) | 
16 | CC(=O)Nc1ccc(NC(=S)NC(=O)/C=C/c2ccccc2)cc1 | inactive | 
17 | COc1ccccc1N1CCN(C(=O)Cn2nnc(-c3cccs3)n2)CC1 | inactive | 
18 | CCn1c(SCC(=O)Nc2ccc3c(c2)OCCO3)nnc1-c1ccncc1 | inactive | 
19 | CN1CCN(c2ccc(NC(=O)c3ccccc3)cc2)CC1 | 1.58 µM (active) | 
20 | CC(CCc1ccccc1)NC(=O)c1cnc(Cl)c(Cl)c1 (stereo not given) |  | -1.69% [at 1.84 µM]
21 | Clc1ccc(-n2nnnc2-c2cnc(-c3ccccn3)nc2-c2cccs2)cc1 | inactive | 
22 | COC(=O)c1ccc(N2CCOCC2)c(NC(=O)c2ccc3c(c2)OCCO3)c1 | inactive | 
23 | Cc1ccc(Cn2c(C)c3cnn(CC(=O)NCc4ccccn4)c(=O)c3c2C)cc1 | inactive | 
24 | O=C(Nc1ccccc1)c1cc2ccccc2[nH]1 | 2.51 µM (active) | 
25 | CC(=O)Nc1ccc(S(=O)(=O)N(C)c2nc3ccccc3nc2Cl)cc1 | inactive | 
26 | CSc1ccccc1NC(=O)COC(=O)CCCOc1ccc(C)cc1 | inactive | 
27 | O=C(OCC(=O)N1CCc2ccccc21)c1ccc([N+](=O)[O-])cc1 | inactive | 

Row | SMILES | Potency | activation, negative = inhibition
28 | O=C(Nc1ccc(NC(=O)c2cccs2)cc1)c1ccc2ccccc2c1 | inactive | 
29 | O=C(C1CCC1)N1CCN(S(=O)(=O)c2ccc([N+](=O)[O-])cc2)CC1 | inactive | 
30 | COc1ccc(NC(=O)c2sc(N)nc2-c2ccccc2)cc1 | inactive | 
31 | CC1CCCN(S(=O)(=O)c2ccc(C(=O)Nc3nnc(-c4ccncc4)o3)cc2)C1 (stereo not given) | 1.41 µM (active) | 
32 | COC(=O)CSc1nc2ccccc2c(=O)n1Cc1ccccc1 | inactive | 
33 | O=S(=O)(c1ccc(Cl)cc1)c1nc(-c2ccccc2F)oc1NCCN1CCOCC1 | inactive | 
34 | O=C(COC(=O)c1cc(S(=O)(=O)N2CCOCC2)ccc1Cl)NCCc1ccccc1 | inactive | 
35 | O=C(COC(=O)c1ccncc1)c1ccccc1 | inactive | 
36 | COc1cc(OC)cc(-c2c(-c3cccs3)c3cc(-c4ccc(OC)cc4F)ccc3n2C)c1 | inactive | 
37 | C[C@H](NC(=O)c1ccccc1)C(=O)OCC(=O)c1c[nH]c2ccccc12 | inactive | 
38 | CCC(=O)c1ccc(OCC(=O)OCC(=O)N2CCc3ccccc3C2)cc1 | inactive | 
39 | O=C(COC(=O)c1ccc2ncsc2c1)Nc1ccc(Cl)cc1 | inactive | 
40 | COc1ccc(/C=N/Nc2nc3ccccc3c(=O)[nH]2)cc1 | 1.58 µM (active) | 
41 | Cc1ccc(C(=O)Cn2cccn2)cc1 | inactive | 
42 | CC(C)C(NC(=O)c1c(F)cccc1F)C(=O)NCc1ccncc1 (stereo not given) | inactive | 
43 | CCn1nc(C(=O)Nc2ccc(N3CCOCC3)cc2)c2ccccc2c1=O | inactive | 
44 | COc1ccc([N+](=O)[O-])cc1NC(=O)CCc1ccccc1 | inactive | 
45 | CCOc1ccc(N/C=C/C(=O)c2cc(OC)c(OC)c(OC)c2)cc1 | inactive | 
46 | CC(=O)Nc1ccc(SC[C@H](Cc2ccccc2)N2CC[C@@H](C)CCC2=O)cc1 | inactive | 
47 | CC(=O)c1ccc(NC(=O)c2cc(-c3cccs3)on2)cc1 | inactive | 
48 | O=C(Nc1cccnc1)c1noc2c1CCCCC2 | 1.58 µM (active) | 
49 | Cc1cccc(-n2ncc3c(N4CCc5ccccc54)ncnc32)c1 | 2 µM (active) | 
50 | CC(C)N(Cc1nc(-c2ccc3c(c2)OCO3)no1)CC1CCC(=O)N1 (stereo not given) | inactive | 
51 | O=C(OCC(=O)N1CCN(C(=O)c2ccco2)CC1)c1ccc(Cl)c(Cl)c1 | inactive | 
52 | CCCCNC(=O)Cn1nc(C)c(S(=O)(=O)N2CCOCC2)c1C | inactive | 
53 | CN1CCCC(OC(=O)COc2ccc(Br)cc2)C1 (stereo not given) | inactive | 
54 | CN(c1ccc(O)cc1)c1nc(-c2cccnc2)cs1 | inactive | 

Row | SMILES | Potency | activation, negative = inhibition
55 | CN(CC(=O)NC(=O)Nc1ccccc1F)Cc1ccccc1 | inactive | 
56 | O=C(Nc1ccccc1)c1ccc(NC(=O)c2cccs2)cc1 | inactive | 
57 | CCc1ccc(Nc2nnc(SCC(=O)c3ccc4c(c3)NC(=O)CO4)s2)cc1 | inactive | 
58 | CCOc1cc(CNCCN(C)C)c(Cl)cc1OCC(=O)NCCc1ccccc1 | inactive | 
59 | O=C(/C=C/c1ccc(N2CCOCC2)cc1)c1ccccc1 | 4.47 µM (active) | 
60 | O=C(OCC(=O)N1CCOCC1)c1ccc2ccccc2c1 | inactive | 
61 | COc1ccc(C(=O)NCc2nnc(SCCOc3ccccc3)n2C)cc1 | inactive | 
62 | Cc1cc(C(=O)OCC(=O)Nc2ccccc2Cl)c(C)o1 | inactive | 
63 | CC(=O)Oc1ccc2c(c1)C(=O)c1ccccc1C2=O | inactive | 
64 | COc1ccc(C(=O)N2CCN(c3ncccn3)CC2)cc1S(=O)(=O)N1CCOCC1 | inactive | 
65 | O=C(CNC(=O)OCc1ccccc1)NC1CCCCNC1=O (stereo not given) | inactive | 
66 | CCOc1ccccc1/C=N/Nc1nc2ccccc2o1 | inactive | 
67 | CCN(CC)C(=O)c1nc[nH]c1C(=O)N(C)Cc1ccccc1 | inactive | 
68 | O=C(NC1CCCCCC1)C1CCN(C(=O)c2ccc(Cl)cc2)CC1 | inactive | 
69 | COc1ccc(NS(=O)(=O)c2cc(NC(=O)COc3ccccc3F)ccc2OC)cc1 | inactive | 
70 | O=C(NCCc1c[nH]c2ccccc12)c1cc2ccccc2oc1=O | 3.98 µM (active) | 
71 | CCCn1nc(C(=O)OCc2nc(N)nc(Nc3ccccc3C)n2)c2ccccc2c1=O | inactive | 
72 | COC(=O)c1cc2c(N)c(C(=O)c3ccc(Cl)cc3)sc2nc1C(OC)OC | inactive | 
73 | CN(C)S(=O)(=O)c1cccc(NC(=O)COc2ccc3ccccc3c2)c1 | inactive | 
74 | COc1ccc(CCCc2nnc(SCc3nc4ccccc4c(=O)[nH]3)n2C)cc1 | inactive | 
75 | Clc1cccc(Cl)c1Cn1nnc(-c2cccs2)n1 | 2.82 µM (active) | 
76 | CC(=O)NS(=O)(=O)c1ccc(NC(=O)C2C3C=CC(C3)C2C(=O)O)cc1 (stereo not given) | inactive | 
77 | CC(=O)c1cc(C#N)c(SCC(=O)C(C)(C)C)nc1C | 2.51 µM (active) | 
78 | Cc1ccc(C(=O)Oc2coc(CSc3nnc(NC(=O)c4cccs4)s3)cc2=O)cc1C | inactive | 
79 | Cc1ccoc1C(=O)Nc1cccc(Oc2ccccc2)c1 | 3.98 µM (active) | 
80 | O=C(Nc1ccc(-c2csc(Nc3cccc(C(F)(F)F)c3)n2)cc1)c1cccc(C(F)(F)F)c1 | inactive | 
81 | N#Cc1nc(Cc2ccccc2)oc1NCCc1ccccc1 | 3.16 µM (active) | 

Row | SMILES | Potency | activation, negative = inhibition
82 | CN1CCN(S(=O)(=O)c2ccc(N3CCN(c4ccccc4O)CC3)c([N+](=O)[O-])c2)CC1 | inactive | 
83 | COc1ccccc1NC(=O)COC(=O)COc1ccccc1F | inactive | 
84 | O=C(C[n+]1cc(Br)cc2ccccc21)c1ccc(F)cc1 | inactive | 
85 | CCCCCN(C(=O)CCC(=O)OCC(=O)NCc1ccc(OC)cc1)c1c(N)n(CCCC)c(=O)[nH]c1=O | inactive | 
86 | O=C(c1cc(COc2ccc(F)c(F)c2)on1)N1CCOCC1 | inactive | 
87 | CCOC(=O)c1ccc(NC2Nc3cc(C)nn3S2)cc1 (stereo not given) | inactive | 
88 | CCOc1ncccc1C(=O)OCC(=O)N1c2ccccc2CC1C (stereo not given) | inactive | 
89 | CCC(C(=O)N1CCN(S(=O)(=O)c2sc(C(=O)O)c(C)c2C(=O)O)CC1)c1ccccc1 (stereo not given) | inactive | 
90 | COc1ccccc1C(=O)NCC(=O)OCC(=O)Nc1nnc(-c2ccccc2)o1 | inactive | 
91 | CCOC(=O)c1cn[nH]c1NC(=S)Nc1ccccc1 | 1.12 µM (active) | 
92 | O=C(CN1CCc2ccccc2C1)Nc1cccc(S(=O)(=O)N2CCOCC2)c1 | inactive | 
93 | O=C(CSc1nnc(-c2ccco2)n1CC1CCCO1)c1ccccc1 (stereo not given) | inactive | 
94 | COc1cc(C(=O)NCC(c2ccco2)N2CCCC2)ccc1OCc1ccccc1 (stereo not given) | inactive | 
95 | Cc1cc2c(=O)n(C)c(SCC(=O)c3cc4ccccc4o3)nc2s1 | inactive | 
96 | O=C(CCCc1ccccc1)NCc1ccccc1 | inactive | 
97 | Cc1ccc(C(=O)Nc2ccc3c(c2)OCO3)cc1S(=O)(=O)N1CCCCC1 | inactive | 
98 | Cc1cccc(S(=O)(=O)CC(=O)Nc2nc(-c3ccccc3)cs2)c1 | inactive | 
99 | Cc1nc(-c2ccccc2)sc1C(=O)/C=C/N(C)C | 2.82 µM (active) | 
100 | COCCn1c(C)cc(C(=O)COC(=O)CNC(=O)c2ccco2)c1C | inactive | 
101 | COc1ccccc1Nc1nnc(SC(C)C(=O)NC2CC2)s1 (stereo not given) | inactive | 
102 | COc1ccc(/C=C2\SC(=O)N(CCC(=O)NCCCn3ccnc3)C2=O)cc1 | inactive | 
103 | O=C1C(C=NCC2CCCO2)=C(O)c2ccccc21 (stereo not given) | 2.82 µM (active) | 
104 | Cc1cccc(NC(=O)CN2CCN(C(=O)C3CCN(C(=O)/C=C/c4ccccc4)CC3)CC2)c1C | inactive | 
105 | CCOC(=O)c1nc(-c2ccc3c(c2)OCO3)[nH]c1C | inactive | 
